Source: PubChem (Broad Institute)
aSyn UTR act – Activators working through SNCA 5'UTR binding (MLPCN) | actives 7.1% (n = 300,000) | alpha-synuclein 5'UTR reporter, activators screen | activity score, % (tested at 7.5 µM), hits read low; in the data active = activity score below about -60%
Large screens that a line does not name were inactive. These entries were drawn from the full list.

CC(C)(C)c1ccc(-c2nnc(NC(=O)c3ccccc3)s2)cc1	aSyn UTR act -163
Cn1c(N)c(C(=O)Nc2ccc3ccccc3c2)sc1=S	aSyn UTR act -186
O=[N+]([O-])c1cccc(/C([O-])=C(/C(=S)Nc2ccccc2)[n+]2ccccc2)c1	aSyn UTR act -105
CCN(CC)c1ccc(/C=C/c2cccc[n+]2C)c(OC)c1	none
O=[N+]([O-])c1ccc(-c2cnc3ccccc3n2)cc1	aSyn UTR act -124.4
N#Cc1c(-c2ccccc2)ccnc1Oc1ccccc1	aSyn UTR act -75
C=CCN1C(=O)c2cccc3c(N4CCCCC4)ccc(c23)C1=O	aSyn UTR act -65.8
O=C(Nc1ccc(N2CCCC2)cc1)c1cccc(F)c1	aSyn UTR act -202.7
C/C(=N\Nc1ccc(F)cc1F)c1ccc(N2CCOCC2)cc1	aSyn UTR act -96
N#Cc1c(/N=C/c2cccs2)sc2c1CCC2	aSyn UTR act -88
Fc1ccc(F)c(C2=NNC(=NCC3CCCO3)SC2)c1 (stereo not drawn)	aSyn UTR act -117.8
CCOc1ccccc1NC(=O)Cn1nnc(C(=O)NCc2ccco2)c1N	none
CC(=O)Nc1c(O)nc(SCC(=O)Nc2ccc(C(C)=O)cc2)[nH]c1=O	aSyn UTR act -157
Cc1cc2ncc(S(C)(=O)=O)c(N)n2n1	none
NNC(=O)c1ccc(OCC2CC(c3ccc(Cl)cc3)=NO2)cc1 (stereo not drawn)	aSyn UTR act -74
O=[N+]([O-])c1ccc(C2=Nc3cc(Cl)ccc3OC2)cc1	aSyn UTR act -149
c1coc(CSc2ncnc3c2oc2ccccc23)c1	aSyn UTR act -91.1
Cn1nnnc1N=N/C(=N/Nc1ccccc1)c1ccccc1	none
Fc1ccccc1N=C1NN=C(c2ccccc2)CS1	aSyn UTR act -199
C=CCOc1ccc(/C=N/Nc2ccccn2)cc1OC	aSyn UTR act -246
COc1cccc(Nc2ncnc3sc(C)cc23)c1	aSyn UTR act -126
CCCCNc1nc(N)nc(-c2cc(Cl)ccc2O)n1	aSyn UTR act -67
C/C(=N\Nc1nc(-c2ccccn2)nc2ccccc12)c1ccc(F)cc1	none
COc1cc(CNC(=O)c2cccc(COc3ccc(Cl)cc3)c2)cc(OC)c1	aSyn UTR act -77
Cc1cccc(-c2noc(-c3ccno3)n2)c1	aSyn UTR act -120.9
COc1cccc(Nc2nc(-c3ccc(O)cc3)cs2)c1	aSyn UTR act -191
CCC(=O)NC(/C=C/c1ccccc1)c1cc([N+](=O)[O-])c2cccnc2c1O (stereo not drawn)	aSyn UTR act -94
COc1cc(/C=N/NC(=O)COc2ccc(C)cc2)ccc1OC(=O)c1cccs1	aSyn UTR act -65
O=c1oc2ccccc2cc1-c1nc(-c2ccccc2)no1	aSyn UTR act -131
CCOc1cc(CNc2ccccc2)cc(Br)c1OCC(=O)NC(C)(C)C	none
O=C(N/N=C/c1ccc([N+](=O)[O-])s1)c1ccncc1	aSyn UTR act -64
COC(=O)N1CCc2c(sc(NC(=O)C3=COCCO3)c2C#N)C1	aSyn UTR act -125.6
COc1cccc2cc(-c3nc4ccccc4[nH]3)c(=O)oc12	aSyn UTR act -157
Nc1ccc2oc(-c3ccccc3Cl)nc2c1	none
COc1cc(C(=O)Nc2nc3ccccc3[nH]2)cc(OC)c1OC	aSyn UTR act -76
N#Cc1c(N2CCSCC2)nsc1-c1ccccc1Cl	aSyn UTR act -62.6
CSc1nnc(NC(=O)c2ccc(C)c(S(=O)(=O)N3CCOCC3)c2)s1	aSyn UTR act -73.2
Cc1ccc(NC(=O)N2CCc3ccccc3C2)c(C)c1	aSyn UTR act -75.5
COC(=O)C1CCN(C(=O)c2ccc3nc(-c4cccc(OC)c4)oc3c2)CC1	aSyn UTR act -135.7
C/C(N)=C(/C#N)C(=O)CSc1nnc(-c2ccc3c(c2)OCO3)o1	none
N#C/C(=C/c1ccco1)c1nc2ccccc2s1	aSyn UTR act -281.8
COCCCNC(=O)/C=C1\Sc2ccccc2N(Cc2ccccc2F)C1=O	aSyn UTR act -94
Cn1c(=N)n(CC(=O)c2ccccc2)c2ccccc21	none
O=C(COC(=O)[C@@H]1CCCN1S(=O)(=O)c1ccc(Cl)cc1)NCC(F)(F)F	none
Cc1ccc(C(=O)NC2CCCCC2)cc1	aSyn UTR act -94.2
O=C(CCCN1CCOCC1)c1ccc2c(c1)OCCO2	aSyn UTR act -81
c1cn2cc(CSC3CCCCC3)nc2s1	aSyn UTR act -130
C=CCNC(=O)c1cc2c(=O)n3ccccc3nc2s1	aSyn UTR act -218
Cc1ccc(Nc2nc(Cl)c(C=O)s2)cc1Cl	aSyn UTR act -115
O=C(O)c1cnn(-c2nc(-c3ccc(Br)cc3)cs2)c1C(F)(F)F	aSyn UTR act -96.0
